# Data reported in PubChem BioAssay (NCATS).
# Inconclusive results are not listed. Entries that show only a call come without a potency. A number with no mark means an inactive call. The source made the active and inactive calls. The call rests on the fitted dose curve; in most records, active means well fitted curve in the direction sought with a large enough effect; inconclusive means small, poorly fitted or top-dose-only effect, or another doubt; inactive means no such curve, though single readings can be large; an effect the other way counts as inactive or inconclusive.
# Tests used:
# [1] = qHTS for Inhibitors of Plasmodium falciparum (GB4) proliferation (AID 504315); further: nearly all actives have a fitted effect of over 50% in size; further: potency means the concentration at half of the fitted maximal effect
# Method in brief: (§1)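 Erythrocytes infected with P. falciparum line (0.3% parasitemia, 2.5% hematocrit final) incubated with compounds 72 h at 37 °C, 5% CO2; SYBR Green lysis buffer added, fluorescence read next day. Normalized to 0.29 uM artemisinin and DMSO.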
# [2] = qHTS for Inhibitors of Plasmodium falciparum (7G8) proliferation (AID 504316); further: nearly all actives have a fitted effect of over 65% in size; further: potency means the concentration at half of the fitted maximal effect
# Method in brief: as §1
# [3] = qHTS for Inhibitors of Plasmodium falciparum (CP250) proliferation (AID 504320); further: potency means the concentration at half of the fitted maximal effect
# Method in brief: as §1
# [4] = qHTS for Inhibitors of Plasmodium falciparum (DD2) proliferation (AID 504314);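 further: parasite DNA measured by SYBR Green fluorescence after red cell lysis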
# Method in brief: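 Quantitative HTS growth inhibition: SYBR Green I binding to parasite DNA after 72 h drug exposure of infected erythrocytes (0.3% parasitemia, 2.5% hematocrit). Signals normalized per plate to inhibitor and vehicle wells.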
# [5] = qHTS for Inhibitors of Plasmodium falciparum (HB3) proliferation (AID 504318); further: nearly all actives have a fitted effect of over 60% in size; further: potency means the concentration at half of the fitted maximal effect
# Method in brief: as §1
# [6] = target: Ubiquitin carboxyl-terminal hydrolase 1 (Homo sapiens) (UniProt O94782); assay: Inhibitors of USP1/UAF1: Pilot qHTS (AID 504865);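 further: rhodamine fluorescence freed from ubiquitin-rhodamine substrate followed over time; top concentration of the series differs between compounds; nearly all actives have a fitted effect of over 35% in size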
# Chain of Ubiquitin carboxyl-terminal hydrolase 1 (Homo sapiens) (O94782 whole entry, looked up): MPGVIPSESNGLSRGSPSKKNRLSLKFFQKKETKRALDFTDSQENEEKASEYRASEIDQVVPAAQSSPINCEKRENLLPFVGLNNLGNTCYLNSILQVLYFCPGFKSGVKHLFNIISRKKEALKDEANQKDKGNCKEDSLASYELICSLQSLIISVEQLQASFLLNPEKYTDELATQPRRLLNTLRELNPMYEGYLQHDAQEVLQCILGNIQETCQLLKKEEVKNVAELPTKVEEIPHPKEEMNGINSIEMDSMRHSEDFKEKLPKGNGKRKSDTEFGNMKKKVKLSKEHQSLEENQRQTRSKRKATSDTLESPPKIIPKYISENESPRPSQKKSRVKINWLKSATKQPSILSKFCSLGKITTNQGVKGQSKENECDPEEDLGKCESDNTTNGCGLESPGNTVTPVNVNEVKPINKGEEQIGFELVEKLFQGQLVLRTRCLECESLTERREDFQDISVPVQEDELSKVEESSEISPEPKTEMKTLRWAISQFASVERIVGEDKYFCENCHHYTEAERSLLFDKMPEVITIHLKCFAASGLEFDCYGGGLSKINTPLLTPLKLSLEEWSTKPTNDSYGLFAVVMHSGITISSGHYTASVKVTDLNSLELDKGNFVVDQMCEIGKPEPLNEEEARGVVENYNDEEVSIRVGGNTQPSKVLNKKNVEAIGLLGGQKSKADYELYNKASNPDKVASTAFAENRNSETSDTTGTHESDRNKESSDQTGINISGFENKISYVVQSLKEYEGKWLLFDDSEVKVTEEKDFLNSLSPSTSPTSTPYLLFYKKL
# Method in brief: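 Enzyme-free wells gave the negative control, while test wells held 1nM USP1/UAF1 preincubated with compound for 15 min at room temperature. Ub-Rho at 150nM final started the reaction, and fluorescence at 480/540 nm was recorded kinetically.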
# [7] = qHTS profiling for inhibitors of Plasmodium falciparum proliferation (AID 504749); further: nearly all actives have a fitted effect of over 60% in size; settings: P. falciparum in erythrocytes, SYBR Green DNA, 72 h, at 28.7 µM (top of the series)
# Method in brief: (§2)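 Three-day growth assay of blood-stage parasites in erythrocytes (0.3% parasitemia, 2.5% hematocrit) at 37 C, 5% CO2, quantified by SYBR Green DNA staining after overnight detergent lysis.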
# ATS189 = assay: as above; settings: P. falciparum in erythrocytes, SYBR Green DNA, 72 h; series mostly up to 28.7 µM
# Method in brief: as §2
# CP185 = assay: as above; settings: P. falciparum in erythrocytes, SYBR Green DNA, 72 h; series mostly up to 28.7 µM
# Method in brief: as §2
# CP201 = assay: as above; settings: P. falciparum in erythrocytes, SYBR Green DNA, 72 h; series mostly up to 28.7 µM
# Method in brief: as §2
# CP238 = assay: as above; settings: P. falciparum in erythrocytes, SYBR Green DNA, 72 h; series mostly up to 28.7 µM
# Method in brief: as §2
# CP252 = assay: as above; settings: P. falciparum in erythrocytes, SYBR Green DNA, 72 h; series mostly up to 28.7 µM
# Method in brief: as §2
# CP265 = assay: as above; settings: P. falciparum in erythrocytes, SYBR Green DNA, 72 h; series mostly up to 28.7 µM
# Method in brief: as §2
# CP286 = assay: as above; settings: P. falciparum in erythrocytes, SYBR Green DNA, 72 h; series mostly up to 28.7 µM
# Method in brief: as §2
# CP305 = assay: as above; settings: P. falciparum in erythrocytes, SYBR Green DNA, 72 h; series mostly up to 28.7 µM
# Method in brief: as §2
# CP325 = assay: as above; settings: P. falciparum in erythrocytes, SYBR Green DNA, 72 h; series mostly up to 28.7 µM
# Method in brief: as §2
# DFO2036 = assay: as above; settings: P. falciparum in erythrocytes, SYBR Green DNA, 72 h; series mostly up to 28.7 µM
# Method in brief: as §2
# FAB9 = assay: as above; settings: P. falciparum in erythrocytes, SYBR Green DNA, 72 h; series mostly up to 28.7 µM
# Method in brief: as §2
# PC15 = assay: as above; settings: P. falciparum in erythrocytes, SYBR Green DNA, 72 h; series mostly up to 28.7 µM
# Method in brief: as §2
# PC49 = assay: as above; settings: P. falciparum in erythrocytes, SYBR Green DNA, 72 h; series mostly up to 28.7 µM
# Method in brief: as §2
compound,measurement,setting,value
COCOc1c2c(c(OCOC)c3c(OCOC)cccc13)C(=NNS(C)(=O)=O)C1=C2CCCC1,Potency,[1],inactive
same,Potency,[2],1.69 µM (active)
same,Potency,[3],inactive
COc1ccc(-c2nc3c(c4c2C[C@H](c2ccccc2)OC4)CN(C(=O)Cc2cccs2)CC3)c(C)c1,Potency,[4],inactive
same,Potency,[3],inactive
COC(=O)C(C(=O)OC)[C@@H]1c2ccccc2[C@H]2C(=C[C@@H](C)[C@H]3C(=O)N(c4ccccc4)C(=O)[C@H]32)N1C(=O)OC,Potency,[1],inactive
same,Potency,[2],inactive
same,Potency,[5],inactive
COC(=O)C1=C(C(=O)OC)[C@@H]2Nc3ccccc3[C@@]23C[C@@H](C(=O)OC)N(S(=O)(=O)c2ccc(C#N)cc2)C3=N1,Potency,[4],inactive
same,Potency,[3],inactive
COC(=O)C1=C(C(=O)OC)[C@@H]2N(Cc3ccccc3)c3ccccc3[C@@]23C[C@@H](C(=O)OC)N(S(=O)(=O)c2ccc(C#N)cc2)C3=N1,Potency,[1],2.13 µM (active)
same,Potency,[2],1.9 µM (active)
COc1ccc(C=CC2=CC3(C)CC2(C)C(c2ccc(OC)cc2)CC3=O)cc1 (stereo not given),Potency,[2],1.69 µM (active)
same,Potency,[3],inactive
COc1ccc([C@]23Cc4cc(C#N)ccc4[C@H](O2)c2c(cc(-c4ccccc4)oc2=O)O3)cc1,Potency,[2],1.35 µM (active)
same,Potency,[3],inactive
COc1ccc(-c2nc(-c3ccccc3)c(Nc3ccc4ccccc4c3)o2)cc1,Potency,[5],1.69 µM (active)
COC(=O)C1=C(C(=O)OC)[C@@H]2Nc3ccccc3[C@@]23C[C@@H](C(=O)OC)N(C(=O)C2CCC2)C3=N1,Potency,[1],inactive
same,Potency,[3],inactive
CCN(CC)CCCN1C=C2C(=O)C(C)(OC(=O)c3cccs3)C(=O)C=C2C=C1CCCC(=O)OC (stereo not given),Potency,[2],inactive
same,Potency,[5],inactive
same,Potency,[3],inactive
CC(=O)OC[C@H]1O[C@H](C#Cc2ccc(C)cc2C)C=C[C@H]1OC(C)=O,Potency,[2],1.69 µM (active)
same,Potency,[3],inactive
O=C1C=CC2(OCCCO2)C(Br)=C1CO,Potency,[3],inactive
C#CCCCON=C1C[C@@H](O)[C@@H](O)[C@@H]2[C@H]3C(=O)N([C@@H](C)c4ccccc4)C(=O)[C@@H]3CC[C@H]12,Potency,[1],inactive
same,Potency,[3],inactive
CCOC(=O)OC[C@H]1O[C@H](C#Cc2ccccc2)C=C[C@H]1OC(=O)OCC,Potency,[2],1.51 µM (active)
same,Potency,[3],inactive
CCCCCCCc1cc2ccccc2c2c(C(=O)OC)c(-c3ccccc3)c(C(=O)OC)n12,Potency,[2],inactive
same,Potency,[5],inactive
CC(=O)OC[C@H]1O[C@H](C#Cc2ccc(C(C)(C)C)cc2)C=C[C@H]1OC(C)=O,Potency,[2],1.69 µM (active)
COc1ccc(-c2nc(-c3ccccc3)c(Nc3c(C)cccc3C)o2)cc1,Potency,[3],inactive
CCCCCCC#C[C@@H]1C=C[C@H](OC(C)=O)[C@@H](COC(C)=O)O1,Potency,[3],inactive
CNCC(=O)NC(CCCN=C(N)N)C(=O)NC(C(=O)NC(Cc1ccc(O)cc1)C(=O)NC(C(=O)NC(Cc1cnc[nH]1)C(=O)N1CCCC1C(=O)NC(C)C(=O)O)C(C)C)C(C)C (stereo not given),Potency,[6],inactive
same,"activity, negative = inhibition",[7]; parasite line A,15.8%
same,"activity, negative = inhibition",[7]; parasite line B,17.4%
same,Potency,ATS189,inactive
same,Potency,CP185,inactive
same,Potency,CP201,inactive
same,Potency,CP238,inactive
same,Potency,CP252,inactive
same,Potency,CP265,inactive
same,Potency,CP286,inactive
same,Potency,CP305,inactive
same,Potency,CP325,inactive
same,Potency,DFO2036,inactive
same,Potency,FAB9,inactive
same,Potency,PC15,inactive
same,Potency,PC49,inactive
COC(=O)N1C2CC(=O)O[C@@H]3c4cc5c(cc4[C@]1(C)[C@@]3(Br)c1ccccc12)OCO5,Potency,[1],1.51 µM (active)
same,Potency,[3],1.2 µM (active)
COCOc1ccc(OC)cc1C(=O)C=Cc1ccc(OC)c(Br)c1,Potency,[5],1.69 µM (active)
C=CC1=C2C=C(C3CC3)N(C3CC3)C=C2C(=O)C(C)(OC(=O)c2ccco2)C1=O (stereo not given),Potency,[1],inactive
same,Potency,[5],inactive
same,Potency,[3],inactive
COc1ccc(O[C@H]2C=C[C@@H](c3ccccc3)O[C@H]2COC(=O)CCC(C)=NO[C@H](C)c2cn([C@H](CO)Cc3ccccc3)nn2)cc1,Potency,[1],inactive
same,Potency,[2],1.51 µM (active)
same,Potency,[3],inactive
CC(N)C(=O)NCC(=O)NC1CSSCC(C(=O)O)NC(=O)C(CO)NC(=O)C(C(C)O)NC(=O)C(Cc2ccccc2)NC(=O)C(C(C)O)NC(=O)C(CCCCN)NC(=O)C(Cc2c[nH]c3ccccc23)NC(=O)C(Cc2ccccc2)NC(=O)C(Cc2ccccc2)NC(=O)C(CC(N)=O)NC(=O)C(CCCCN)NC1=O (stereo not given),Potency,[6],inactive
same,"activity, negative = inhibition",[7]; parasite line A,12%
same,"activity, negative = inhibition",[7]; parasite line B,4.8%
same,Potency,ATS189,inactive
same,Potency,CP185,inactive
same,Potency,CP201,inactive
same,Potency,CP238,inactive
same,Potency,CP252,inactive
same,Potency,CP265,inactive
same,Potency,CP286,inactive
same,Potency,CP305,inactive
same,Potency,CP325,inactive
same,Potency,DFO2036,inactive
same,Potency,FAB9,inactive
same,Potency,PC15,inactive
same,Potency,PC49,inactive
